Results published in PubChem BioAssay (Tox21).
Unmarked numbers belong to inactive results. Results filed as inconclusive are left out. Entries that show only a call come without a potency. Calls of active or inactive are those of the source. Unless noted, the call rests on the fitted dose curve; in most records, active means well fitted curve in the direction sought with a large enough effect in the repeat runs; inconclusive means weak or mixed curves; inactive means no such curve, though single readings can be large; an effect the other way counts as inactive or inconclusive.

Test system: not listed separately
Assay: qHTS assay to identify small molecule agonists of the estrogen receptor beta (ER-beta) signaling pathway - cell viability counter screen (AID 1259380); further: nearly all actives have a fitted effect of over 30% in size; further: potency means the concentration at half of the fitted maximal effect
Details: ER-beta-bla HEK293T viability, CellTiter-Glo luminescence, 16 h; series mostly up to 92.4 µM
Outline: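 ER-beta-UAS-bla HEK293T cells in medium with 2% charcoal-stripped FBS were preincubated 6 hr at 37C, dosed with compound in DMSO for 16 hr, then after the bla read, CellTiter-Glo was added for 30 min at room temperature; luminescence recorded.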

| SMILES | Potency | activity change, negative = cytotoxicity |
| --- | --- | --- |
| COc1ccnc(CS(=O)c2nc3ccc(OC(F)F)cc3[nH]2)c1OC (configuration not stated) | inactive |  |
| O=C(O)c1ccc(S(=O)(=O)O)cc1C(=O)O | inactive |  |
| COS(=O)(=O)C(F)(F)F | inactive |  |
| OCCNCc1ccccc1 | inactive |  |
| CCOCC(O)COc1ccc(NC(=O)CC[S+](C)C)cc1 (configuration not stated) | inactive |  |
| CC(=O)c1cccc([N+](=O)[O-])c1 | inactive |  |
| CCCCC1=NC2(CCCC2)C(=O)N1Cc1ccc(-c2ccccc2-c2nn[nH]n2)cc1 | inactive |  |
| CCCCCCCN | inactive |  |
| CC(CC=O)c1ccccc1 (configuration not stated) | inactive |  |
| CCOC(=O)C(=O)CCc1ccccc1 | inactive |  |
| C[N+](C)(C)CCOC(=O)CCC(=O)OCC[N+](C)(C)C | inactive |  |
| CCCCCCCCO[C@@H]1O[C@H](CO)[C@@H](O)[C@H](O)[C@H]1O | inactive |  |
| c1cc(CCCc2ccncc2)ccn1 | inactive |  |
| CCOC(=O)Cc1cccc2ccccc12 | inactive |  |
| CCO[C@H](Cc1ccc(OCCc2ccc(OS(C)(=O)=O)cc2)cc1)C(=O)O | inactive |  |
| Cc1cc(C(=O)O)ccc1[N+](=O)[O-] | inactive |  |
| CCN(CC)CCNC(=O)c1cc(Br)c(N)cc1OC | inactive |  |
| OC[C@H]1O[C@@H](OCCc2ccc(O)cc2)[C@H](O)[C@@H](O)[C@@H]1O | inactive |  |

| SMILES | Potency | activity change, negative = cytotoxicity |
| --- | --- | --- |
| C=C1[C@H]2CC[C@@H]3[C@H]2C(C)(C)CCC[C@]13C | inactive |  |
| C=CCOc1ccccc1OCC(O)CNC(C)C (configuration not stated) | inactive |  |
| CCOC(=O)c1cccnc1 | inactive |  |
| NCC(=O)O |  | 4.31% [at 19 µM] |
| CN1Cc2cc(C(=O)N3CCC(C4CCNCC4)CC3)ccc2NC(CC(=O)O)C1=O (configuration not stated) | inactive |  |
| CCN(CC)CCOC(=O)C(c1ccccc1)C1CCCCC1 (configuration not stated) | inactive |  |
| O=C1C(O)=C(O)C(=O)C(O)=C1O | inactive |  |
| Cc1[nH]c(C)c(Cl)c(=O)c1Cl |  | 2.64% [at 19 µM] |
| O=C(O)CNCC(=O)O |  | 12.4% [at 8.39 µM] |
| O=C(CS)Nc1ccccc1 | inactive |  |
| NCC(=O)CCC(=O)O | inactive |  |
| Cc1ncc(CO)c(C=O)c1O | inactive |  |
| O=C1CCCCCCCCCCCC(=O)OCCO1 | inactive |  |
| CCOc1ccc(O)cc1 | inactive |  |
| NCCCN1CCOCC1 | inactive |  |
| CCCCCCCCCCCCCCCCOS(=O)(=O)O | 33.5 µM (active) |  |
| NCc1ccccc1Sc1ccccc1CO | inactive |  |

Biological target: Androgen receptor (Homo sapiens) (UniProt P10275)
Sequence (P10275 whole entry, looked up): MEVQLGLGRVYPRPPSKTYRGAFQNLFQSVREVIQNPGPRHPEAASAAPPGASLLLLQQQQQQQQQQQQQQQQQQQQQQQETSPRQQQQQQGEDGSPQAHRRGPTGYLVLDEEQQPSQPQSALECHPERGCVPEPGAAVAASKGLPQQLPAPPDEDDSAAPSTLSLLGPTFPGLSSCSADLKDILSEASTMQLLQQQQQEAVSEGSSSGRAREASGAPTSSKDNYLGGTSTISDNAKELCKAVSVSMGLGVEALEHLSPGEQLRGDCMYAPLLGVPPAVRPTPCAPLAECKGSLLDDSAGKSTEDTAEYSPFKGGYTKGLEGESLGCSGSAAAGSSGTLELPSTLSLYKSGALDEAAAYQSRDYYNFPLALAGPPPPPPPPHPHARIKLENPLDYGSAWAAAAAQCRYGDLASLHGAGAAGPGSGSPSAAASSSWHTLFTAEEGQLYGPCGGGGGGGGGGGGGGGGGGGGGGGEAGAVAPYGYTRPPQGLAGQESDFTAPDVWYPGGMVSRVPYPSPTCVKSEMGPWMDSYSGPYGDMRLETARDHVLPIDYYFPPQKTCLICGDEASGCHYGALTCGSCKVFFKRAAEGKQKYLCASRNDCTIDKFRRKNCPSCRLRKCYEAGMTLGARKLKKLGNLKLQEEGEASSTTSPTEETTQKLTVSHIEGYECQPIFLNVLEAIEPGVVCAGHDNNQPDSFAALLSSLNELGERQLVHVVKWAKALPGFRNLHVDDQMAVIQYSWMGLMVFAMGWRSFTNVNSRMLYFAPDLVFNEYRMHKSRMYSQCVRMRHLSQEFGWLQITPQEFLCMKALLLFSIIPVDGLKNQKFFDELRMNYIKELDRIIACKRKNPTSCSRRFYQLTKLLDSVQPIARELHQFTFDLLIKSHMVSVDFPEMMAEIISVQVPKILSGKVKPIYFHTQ
Assay: qHTS assay to identify small molecule agonists of the androgen receptor (AR) signaling pathway in the presence of an antagonist (AID 1259381; calls by dose curve; further: nearly all actives have a fitted effect of over 15% in size)
Details: MDA-kb2 MMTV-luciferase, AR agonist + nilutamide, 16 h; series mostly up to 42.5 µM
Outline: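 MDA-kb2 human breast carcinoma cells carrying an MMTV-luciferase reporter (AR- and GR-responsive) were treated with compounds at 15 concentrations plus 3.0uM final nilutamide for 16hr at 37C without CO2; luminescence was read after ONE-Glo addition.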

| SMILES | Potency | activation |
| --- | --- | --- |
| OCCNCc1ccccc1 | inactive |  |
| CCOC(=O)C(=O)CCc1ccccc1 | inactive |  |
| CCO[C@H](Cc1ccc(OCCc2ccc(OS(C)(=O)=O)cc2)cc1)C(=O)O | inactive |  |
| O=C(O)CNCC(=O)O |  | 3.52% [at 8.39 µM] |
| O=C1CCCCCCCCCCCC(=O)OCCO1 | inactive |  |
| NCCCN1CCOCC1 | inactive |  |
| CCCCCCCCCCCCCCCCOS(=O)(=O)O | inactive |  |
| NCc1ccccc1Sc1ccccc1CO | inactive |  |

Test system: not listed separately
Assay: qHTS assay to identify small molecule antagonists of the estrogen receptor beta (ER-beta) signaling pathway - cell viability counter screen (AID 1259382);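 further: HEK293T cells carrying ER-beta-UAS-bla reporter stimulated with estradiol; nearly all actives have a fitted effect of over 55% in size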
Details: ER-beta-UAS-bla HEK293T viability, CellTiter-Glo luminescence, 16 h; series mostly up to 92.4 µM
Outline: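 ER-beta-UAS-bla HEK293T cells (2,000/well, 2% charcoal-stripped FBS) were pre-incubated 6 hr at 37C, then given compound plus 1nM final 17-beta-estradiol for 16 hr. Viability was read in the same wells by CellTiter-Glo luminescence after 30 min at room temperature.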

| SMILES | Potency | activity change, negative = cytotoxicity |
| --- | --- | --- |
| COc1ccnc(CS(=O)c2nc3ccc(OC(F)F)cc3[nH]2)c1OC (configuration not stated) | inactive |  |
| O=C(O)c1ccc(S(=O)(=O)O)cc1C(=O)O | inactive |  |
| COS(=O)(=O)C(F)(F)F | inactive |  |
| OCCNCc1ccccc1 | inactive |  |
| CCOCC(O)COc1ccc(NC(=O)CC[S+](C)C)cc1 (configuration not stated) | inactive |  |
| CC(=O)c1cccc([N+](=O)[O-])c1 | inactive |  |
| CCCCC1=NC2(CCCC2)C(=O)N1Cc1ccc(-c2ccccc2-c2nn[nH]n2)cc1 | inactive |  |
| CCCCCCCN | inactive |  |
| CC(CC=O)c1ccccc1 (configuration not stated) | inactive |  |
| CCOC(=O)C(=O)CCc1ccccc1 | inactive |  |
| C[N+](C)(C)CCOC(=O)CCC(=O)OCC[N+](C)(C)C | inactive |  |
| CCCCCCCCO[C@@H]1O[C@H](CO)[C@@H](O)[C@H](O)[C@H]1O | inactive |  |
| c1cc(CCCc2ccncc2)ccn1 | inactive |  |
| CCOC(=O)Cc1cccc2ccccc12 | inactive |  |
| CCO[C@H](Cc1ccc(OCCc2ccc(OS(C)(=O)=O)cc2)cc1)C(=O)O | inactive |  |
| Cc1cc(C(=O)O)ccc1[N+](=O)[O-] | inactive |  |
| CCN(CC)CCNC(=O)c1cc(Br)c(N)cc1OC | inactive |  |

| SMILES | Potency | activity change, negative = cytotoxicity |
| --- | --- | --- |
| OC[C@H]1O[C@@H](OCCc2ccc(O)cc2)[C@H](O)[C@@H](O)[C@@H]1O | inactive |  |
| C=C1[C@H]2CC[C@@H]3[C@H]2C(C)(C)CCC[C@]13C | inactive |  |
| C=CCOc1ccccc1OCC(O)CNC(C)C (configuration not stated) | inactive |  |
| CCOC(=O)c1cccnc1 | inactive |  |
| NCC(=O)O |  | -1.05% [at 19 µM] |
| CN1Cc2cc(C(=O)N3CCC(C4CCNCC4)CC3)ccc2NC(CC(=O)O)C1=O (configuration not stated) | inactive |  |
| CCN(CC)CCOC(=O)C(c1ccccc1)C1CCCCC1 (configuration not stated) | inactive |  |
| O=C1C(O)=C(O)C(=O)C(O)=C1O | inactive |  |
| Cc1[nH]c(C)c(Cl)c(=O)c1Cl |  | 0.273% [at 19 µM] |
| O=C(O)CNCC(=O)O |  | -2.7% [at 8.39 µM] |
| O=C(CS)Nc1ccccc1 | inactive |  |
| NCC(=O)CCC(=O)O | inactive |  |
| Cc1ncc(CO)c(C=O)c1O | inactive |  |
| O=C1CCCCCCCCCCCC(=O)OCCO1 | inactive |  |
| CCOc1ccc(O)cc1 | inactive |  |
| NCCCN1CCOCC1 | inactive |  |
| NCc1ccccc1Sc1ccccc1CO | inactive |  |
